Sampled rows, rich in hits. Any-hit rate of the full collection: about 0.35%.
RGS4 inh – Inhibitors of Regulator of G Protein Signaling (RGS) 4: qHTS; Transcreener GDP fluorescence polarization, RGS4-accelerated GTP hydrolysis; Potency, µM (top dose mostly 114 µM), most hits filed as inhibitors; actives 0.039% (n = 390,000); note: nearly all actives have a fitted effect of over 75% in size
Target sequence (P49798 whole entry, looked up): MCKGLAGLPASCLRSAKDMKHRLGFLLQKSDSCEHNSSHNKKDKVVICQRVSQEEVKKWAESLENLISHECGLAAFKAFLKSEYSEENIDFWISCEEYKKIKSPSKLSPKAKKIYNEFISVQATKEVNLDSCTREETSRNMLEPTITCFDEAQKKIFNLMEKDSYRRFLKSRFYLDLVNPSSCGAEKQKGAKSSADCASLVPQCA
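MLSMR compounds (23 nl, pin-transferred) preincubated 10 min at room temperature with a 500nM (2x) first reagent, then RGS4 at 900nM (2x) plus Transcreener GDP mix added; fluorescence polarization (620/688 nm) read before and after 90 min at 30 °C.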
A-T KAP1 phos – qHTS Assay for Identifying a Potential Treatment of Ataxia-Telangiectasia | Potency, µM (doses to about 57.5 µM), usual class: activators | AID 485349, 2010 | actives 0.19% (n = 320,000) | F2112 A-T fibroblasts, KAP-1 phosphorylation AlphaLISA; neocarzinostatin DNA damage 30 min before lysis; note: nearly all actives have a fitted effect of over 45% in size
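hTERT-immortalized A-T patient fibroblasts (F2112), 500 cells/well in OPTI-MEM, 1% FBS, got compounds for 60 min, then NCS for 30 min at 37C. Lysates were then assayed for phospho-KAP-1 by AlphaLISA (anti-pKAP1 donor, anti-KAP1 acceptor beads), 6 hr at 25C.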
LDHA block – qHTS assay for inhibitors of human lactate dehydrogenase; L-lactate dehydrogenase A chain (Homo sapiens), P00338; purified LDHA, NADH/diaphorase-resazurin fluorescence; active compounds read low; activity change, % (values are at about 110 or 230 µM); actives 0.15% (n = 480,000); AID 1347041, 2019; in the data active = activity change below about -30%; inconclusive = mostly about -25% to -30%
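Human LDH5 at 2 nM final in Tris HCl pH 7.4 with 0.06 mM NADH and 0.2 mM pyruvate, reacted 5 minutes at room temperature. Remaining NADH coupled via diaphorase/resazurin; resorufin fluorescence read at 0 and 20 minutes, normalized to enzyme-free and DMSO wells.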
Anesthetic bind – qHTS Assay for Identification of Novel General Anesthetics. actives 0.074% (n = 350,000). apoferritin/1-aminoanthracene competitive binding, fluorescence. AID 485281, 2010. Ferritin light chain (Equus caballus), P02791. Potency, µM (doses to about 77.5 µM), most hits filed as inhibitors; note: nearly all actives have a fitted effect of over 20% in size
Target sequence (P02791 2-175 limits assumed): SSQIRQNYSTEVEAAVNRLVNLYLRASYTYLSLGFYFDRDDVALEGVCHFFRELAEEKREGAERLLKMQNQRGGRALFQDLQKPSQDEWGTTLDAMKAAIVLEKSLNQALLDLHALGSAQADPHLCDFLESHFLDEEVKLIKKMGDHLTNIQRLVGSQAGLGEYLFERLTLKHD
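Probe: 1-aminoanthracene (50% saturated, PBS). Protein: horse-spleen apoferritin, 10 uM. Incubation: 10 min, room temperature. Detection: 380 nm excitation, 535 nm emission. Analysis: normalized response, four-parameter Hill.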
Of the large screens only hits and unclear results are named; the others gave an inactive call; ! = not confirmed by another sample. Unless noted, calls come from the whole dose curve; as a rule, active = well fitted curve in the direction sought with a large enough effect; inconclusive = small, poorly fitted or top-dose-only effect, or another doubt; inactive = no such curve, though single readings can be large; an effect the other way counts as inactive or inconclusive.

O=C(CCc1ccccc1)NC1(C(F)(F)F)C(=O)Nc2c1c(=O)[nH]c(=O)n2Cc1ccccc1 (stereo not drawn)	LDHA block -35 (no result: RGS4 inh, A-T KAP1 phos, Anesthetic bind)
Cc1ccc2c(C)c(C(=O)Nc3nc(-c4ccc(C)s4)ns3)oc2c1	LDHA block -33 (no result: RGS4 inh, A-T KAP1 phos, Anesthetic bind)
Cc1ccc(NC(=O)CSc2nc(-c3ccc(C(C)(C)C)cc3)nc3cc(=O)[nH]n23)cc1C	LDHA block -41 (no result: A-T KAP1 phos)
N=c1nc(-c2ccccc2)n(-c2ccccc2)s1	RGS4 inh inconclusive, LDHA block -71 (no result: A-T KAP1 phos, Anesthetic bind)
CCc1ccc(NC(=O)c2nc3ccccc3nc2N2CCCC2)cc1	LDHA block -31 (no result: RGS4 inh, A-T KAP1 phos, Anesthetic bind)
COc1ccc2cc(C(=O)OC(C)C(N)=O)c(C)nc2c1 (stereo not drawn)	LDHA block -32 (no result: RGS4 inh, A-T KAP1 phos, Anesthetic bind)
Cc1nc2cc(NC(C)C(=O)Nc3cc(Cl)ccc3Cl)ccc2o1 (stereo not drawn)	none (no result: RGS4 inh, A-T KAP1 phos, Anesthetic bind)
Cc1ccc(-c2nsc(NC(=O)c3oc4ccc(Cl)cc4c3C)n2)s1	none (no result: RGS4 inh, A-T KAP1 phos, Anesthetic bind)
CC1(C)CC2(CCCN(C(=S)Nc3ccccc3)C2)CCO1 (stereo not drawn)	A-T KAP1 phos 20µM
COc1ccccc1C(=O)NC(=O)Nc1cccc(Cl)c1	A-T KAP1 phos 3.5µM
CC[N+]1(C)CC2CCC(C)(C1)C2(C)C (stereo not drawn)	LDHA block -31!
O=C(O)c1cc(-c2ccco2)nc2c(Cl)cccc12	none (no result: RGS4 inh, A-T KAP1 phos, Anesthetic bind)
Cc1noc(NS(=O)(=O)c2ccc(NC(=O)CC34CC5CC(CC(Br)(C5)C3)C4)cc2)c1C	LDHA block -46
O=C1/C(=C/c2ccccc2)CSc2sccc21	Anesthetic bind 14µM (no result: A-T KAP1 phos)
CCOc1ccc(-c2nc(SCC(=O)Nc3ccc(C)c(C)c3)n3[nH]c(=O)cc3n2)cc1	none (no result: A-T KAP1 phos)
CC(=O)NC1(C(F)(F)F)C(=O)Nc2c1c(=O)[nH]c(=O)n2Cc1ccccc1 (stereo not drawn)	none (no result: RGS4 inh, A-T KAP1 phos, Anesthetic bind)
Cc1ccc(-c2n[nH]c(=O)c3ccccc23)cc1S(N)(=O)=O	LDHA block -30!
Cc1cccc(-c2nc(C#N)c(NCc3ccc4c(c3)OCO4)o2)c1	none (no result: RGS4 inh, A-T KAP1 phos, Anesthetic bind)
Nc1nnnn1/N=C/c1ccc(Br)cc1	none
N#Cc1nc(COc2ccccc2F)oc1NCc1ccc(F)cc1	A-T KAP1 phos 32µM, Anesthetic bind inconclusive
CCNC(=O)NC(=O)C(C)OC(=O)c1cc(-c2cccs2)nc2ccccc12 (stereo not drawn)	none (no result: RGS4 inh, A-T KAP1 phos, Anesthetic bind)
C[C@]12CCC3c4ccc(OC(=O)c5ccccc5)cc4CCC3C1CCC2=O (stereo partly drawn)	none (no result: RGS4 inh, A-T KAP1 phos, LDHA block)
Cc1ccc(NS(=O)(=O)c2ccc(C)c(C(=O)N3CCOCC3)c2)cc1	none
Nc1nnnn1/N=C/c1cc(Br)ccc1O	LDHA block -47 (no result: A-T KAP1 phos, Anesthetic bind)
Cc1ccc(NC(=O)COC(=O)CN2CSCC2=O)cc1C	none
Cc1ccc(NC(=O)COC(=O)CSC(=S)N2CCOCC2)cc1C	Anesthetic bind 5.6µM
c1ccc2c(N3CCOCC3)nc(N3CCOCC3)nc2c1	none (no result: A-T KAP1 phos)
Cc1ccc(Oc2ccc(NC(=O)Cn3ccsc3=N)cc2)cc1	Anesthetic bind 13µM
O=C(CSc1ncnc2nc[nH]c12)Nc1cc(Cl)ccc1Cl	LDHA block -38 (no result: RGS4 inh, A-T KAP1 phos, Anesthetic bind)
CNS(=O)(=O)c1cc(-c2n[nH]c(=O)c3ccccc23)ccc1C	none (no result: RGS4 inh, A-T KAP1 phos, Anesthetic bind)
Cc1ccc(NC(=O)CN(C)C(=O)Cn2ccsc2=N)cc1	none
CSc1nc(N2CCOCC2)nc2ccc(C)cc12	A-T KAP1 phos 28µM (no result: Anesthetic bind)
CCc1ccc(NS(=O)(=O)c2ccc(C)c(C(=O)N3CCOCC3)c2)cc1	LDHA block -44
COC(=O)/C(C#N)=C\c1cc(Br)c(O)c(OC)c1	none (no result: RGS4 inh, A-T KAP1 phos, Anesthetic bind)
COc1ccc(OC)c(-c2cc3ccc(OCC#N)cc3oc2=O)c1	none (no result: RGS4 inh, A-T KAP1 phos, Anesthetic bind)
Cc1ccc(-c2nc(=Nc3ccccc3)sn2-c2ccccc2)cc1	none (no result: A-T KAP1 phos, Anesthetic bind)
CSc1ccccc1OCc1cc(C(=O)NCc2ccc(C)s2)no1	Anesthetic bind inconclusive
CC(C)N(CCC(=O)c1ccc2ccccc2c1)Cc1ccccc1	RGS4 inh 0.67µM, A-T KAP1 phos inconclusive (no result: Anesthetic bind)
Cc1ccc(CNC(=O)c2cc(COc3c(F)cccc3F)on2)s1	Anesthetic bind 13µM
O=S(CCc1ccncc1)Cc1ccc2c3c(cccc13)CC2 (stereo not drawn)	none (no result: RGS4 inh, A-T KAP1 phos, Anesthetic bind)
C[C@]12CC[C@@H]3c4ccc(OC(=O)c5ccccc5)cc4CC[C@H]3[C@@H]1CC[C@@H]2O	A-T KAP1 phos 18µM
